In one test the target is Solute carrier family 2, facilitated glucose transporter member 1 (Homo sapiens) (UniProt P11166). In words: ST_JUDE_LEISH: Cytotoxicity at 2uM final concentration against transgenic Leishmania Mexicana promastigotes LmGLUT1 that are glucose transport deficient and complemented with the human glucose transporter GLUT1. Activity is measured by DNA content using SYBR green in vitro. It counts as functional.
Chain of Solute carrier family 2, facilitated glucose transporter member 1 (Homo sapiens) (P11166 whole entry): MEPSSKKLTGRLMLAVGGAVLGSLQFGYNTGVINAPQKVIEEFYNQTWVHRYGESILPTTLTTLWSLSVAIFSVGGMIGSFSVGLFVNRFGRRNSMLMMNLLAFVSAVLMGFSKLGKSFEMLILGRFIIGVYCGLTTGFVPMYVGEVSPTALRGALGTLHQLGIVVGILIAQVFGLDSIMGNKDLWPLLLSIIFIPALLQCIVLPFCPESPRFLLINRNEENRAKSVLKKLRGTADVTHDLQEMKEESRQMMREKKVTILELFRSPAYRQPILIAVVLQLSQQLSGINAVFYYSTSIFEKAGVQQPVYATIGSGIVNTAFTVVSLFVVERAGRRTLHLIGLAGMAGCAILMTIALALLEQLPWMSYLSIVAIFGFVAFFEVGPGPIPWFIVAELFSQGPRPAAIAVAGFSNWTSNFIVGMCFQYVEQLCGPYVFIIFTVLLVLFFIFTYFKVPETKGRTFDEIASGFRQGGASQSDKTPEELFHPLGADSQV
One may read the inhibition as the drop in the measured response relative to a control, in per cent. As to `CCc1cc2c3c(N)nc(N)nc3ccc2n1C(CC)CC`, the inhibition stood at 71.2%.
Take `CN1CCN(c2cccc(-c3nnc(-c4ccc(OCC(=O)NCc5cccc(C(F)(F)F)c5)c([N+](=O)[O-])c4)o3)c2)CC1`: the inhibition came to 8.88%.
Same read-out and setting: in the case of `COc1cc(C)ccc1S(=O)(=O)N1CCCCC(c2ccc(C(F)(F)F)cc2)=N1` it was 10.8%; in that of `Cc1cccc2nc(-c3ccc(-c4ccc(NC(=O)c5cncn5C)cc4)s3)[nH]c12`, 11.3%; in that of `Cc1cc(C(=O)Nc2ccc3c(c2)CCN3C2CCN(Cc3csc4ccccc34)C2)no1` (stereo not given), 0.87%.
The same measure, in the same setting: to `O=C(Nc1ccc(F)cc1)NC1CCN(c2ccnc3cc(Cl)ccc23)CC1` belongs 3.63%; to `COC(=O)c1cccc(CNCc2ccc(-c3ccc(-c4nc5cc(C(F)(F)F)ccc5[nH]4)cc3)cc2)c1`, 3.94%.
Still for that read-out and setting: to `CCCn1c(Sc2ccc(C#N)c([N+](=O)[O-])c2)nnc1-c1ccc(OC)cc1` belongs 1.76%; to `CCCCCCN1CCC(CNCc2cccc(Cl)c2)CC1`, 1.66%.
In the case of `Cn1cncc1CCN(Cc1ccc(-c2ccc(C(F)(F)F)cc2)cc1)C(=O)Cn1c(SCc2cccc(F)c2F)cc(=O)c2ccccc21`, the inhibition was 4.77%.
Same read-out and setting: to `CC(C)C[C@H](NC(=O)c1cc(-c2ccc(C(C)(C)C)cc2)no1)C(=O)O.CC(C)C[C@H](NC(=O)c1conc1-c1ccc(C(C)(C)C)cc1)C(=O)O` belongs 1.21%; to `COc1ccccc1N1CCN(CCCCNC(=O)c2ccc(NC(=O)c3ccc(OC(F)(F)F)cc3)cc2)CC1`, 1.23%; to `O=S(=O)(Nc1cccc(CCN2CCC(N3CCCCC3)CC2)c1)c1ccc(-c2ccccc2)cc1`, 3.35%.
In the case of `CCc1cn2c3c(cc(C(=O)N[C@@H](Cc4cccc(Cl)c4)[C@H](O)CNC4CC4)cc13)N(C)S(=O)(=O)CC2`, the inhibition was -0.47%.
On the same count and under the same terms, in the case of `O=C(NC(CCCN1CCC2(CC1)OCc1ccccc12)c1ccc(Cl)c(Cl)c1)c1cc(C(F)(F)F)cc(C(F)(F)F)c1` (stereo not given) it was 1.7%.
Same read-out and setting: in the case of `CCC[C@@H]([C@@H](CC(C)C)C(=O)N[C@@H](CCC/N=C(/N)NS(C)(=O)=O)C(=O)Nc1nccs1)N(O)C=O` it was 7.57%; in that of `COc1cc2nc(NCCc3ccccc3)nc(NCc3ccc(C#N)cc3)c2cc1OC`, 3.59%.
The same measure, in the same setting: in the case of `Fc1ccc2c(NN=Cc3ccc(Cl)cc3)ccnc2c1` it was 10.8%; in that of `CCOc1c(OC)ccc2c1CCN(CCN1CCC(NC(=O)c3ccc(-c4cccc(C(F)(F)F)c4C(F)(F)F)cc3)CC1)C2`, 1.91%; in that of `COc1ccc2nc(C)cc(NCc3ccc4ccccc4c3)c2c1`, 12.8%.
Consider `Cc1cc(C)n(Cc2ccc(C(=O)NCC3CCCCC3)cc2)n1`, for which the inhibition was 4.03%.
On the same count and under the same terms, to `CCCNCc1ccc(-c2ccc(CN(CCOC)C(=O)CCc3ccc(OC)cc3)cc2)nc1` belongs 0.6%; to `C=C[C@]1(C)C[C@@H](OC(=O)c2n[nH]c3ccccc3c2=O)[C@]2(C)[C@H](C)CC[C@]3(CCC(=O)[C@H]32)[C@@H](C)[C@@H]1O`, 5.34%.
For the compound `CCCCCN1CCC(NS(=O)(=O)c2cccc(C(=O)Nc3ccc(C(F)(F)F)cc3)c2)C1` (stereo not given), the inhibition stood at 1.64%.
Still for that read-out and setting: to `Oc1cc(NCCCNC2CCc3c(Cl)cc(Cl)cc32)nc2ccccc12` (stereo not given) belongs 0.63%; to `Nc1ncc(-c2ccc(F)c(Cl)c2)c(N)n1`, 1.16%.
Same read-out and setting: to `CC1CN(CCCn2c3ccccc3c3ccc(C(=O)CCCN(C)C)cc32)CC(C)N1` (stereo not given) belongs 1.15%; to `CC(=O)Nc1ccc(C2NC(=O)NC(c3ccccc3)=C2c2nc3ccccc3s2)cc1` (stereo not given), 3.15%; to `O=C(Nc1ccc(Cl)cc1)c1cc(Cl)cc2nc(C(F)(F)F)[nH]c12`, 9.28%.
Regarding `N#Cc1ccc(CNCCCCCCCNCc2ccc(-c3ccccc3)cc2)cc1`, the inhibition is 4.19%.
`Cn1nc(-c2ccc(CN[C@@H]3CCc4ccc(O)cc43)cc2)c2cnc(NCCCN3CCCC3)nc21`: the inhibition came to 1.97%.
Still for that read-out and setting: to `OC(CNc1ccnc(Nc2cccc(CCN3CCOCC3)c2)n1)c1ccccc1` (stereo not given) belongs 0.07%; to `Cc1c[nH]c2cc(/C=C/C(=O)NC3CCC(CCN4CCc5ccc(C#N)cc5CC4)CC3)ccc12` (stereo not given), 2.72%.
Still for that read-out and setting: to `Fc1ccc2[nH]c3c(NCCN4CCCCC4)ncnc3c2c1` belongs -3.47%; to `CCN(CC)CCN(Cc1ccc(-c2ccc(C(F)(F)F)cc2)cc1)C(=O)Cn1c(SCc2ccc(F)cc2)nc(=O)c2ccccc21`, 4.02%; to `O=C(Nc1cccc(-c2cccc(-c3nc4cc(C(F)(F)F)ccc4[nH]3)c2)c1)Nc1ccc(F)c(F)c1F`, -0.38%.
As for `COc1ccc(-n2ccnc2SCC(=O)Nc2cccc(C(F)(F)F)c2)c(OC)c1`, the inhibition was 0.63%.
Still for that read-out and setting: in the case of `CCc1cn2c3c(cc(C(=O)N[C@@H](Cc4ccccc4)[C@H](O)CNC4CCOCC4)cc13)N(C(C)C)S(=O)(=O)CC2` it was -1.49%; in that of `Cc1nc(N)nc(N)c1OCCCOc1cccc(Cl)c1Cl`, 65.6%.
On the same count and under the same terms, in the case of `CN(CCCN(C)c1cc(NC(=O)c2ccc(F)cc2)ccn1)Cc1cccc(O)c1` it was -1.12%.

The target in the next test is Hexose transporter 1 (Plasmodium falciparum) (UniProt O97467). The test is described as follows: ST_JUDE_LEISH: Cytotoxicity at 2uM final concentration against transgenic Leishmania Mexicana promastigotes LmPfHT that are glucose transport deficient and complemented with the Plasmodium falciparum hexose transporter. Activity is measured by DNA content using SYBR green in vitro. Type of test: functional.
As to `CCc1cc2c3c(N)nc(N)nc3ccc2n1C(CC)CC`, the inhibition amounted to 72.7%.
As for `CN1CCN(c2cccc(-c3nnc(-c4ccc(OCC(=O)NCc5cccc(C(F)(F)F)c5)c([N+](=O)[O-])c4)o3)c2)CC1`, the inhibition worked out at 8.11%.
Same read-out and setting: in the case of `COc1cc(C)ccc1S(=O)(=O)N1CCCCC(c2ccc(C(F)(F)F)cc2)=N1` it was 11.2%; in that of `Cc1cccc2nc(-c3ccc(-c4ccc(NC(=O)c5cncn5C)cc4)s3)[nH]c12`, 9.8%; in that of `Cc1cc(C(=O)Nc2ccc3c(c2)CCN3C2CCN(Cc3csc4ccccc34)C2)no1` (stereo not given), -2.02%.
On the same count and under the same terms, to `O=C(Nc1ccc(F)cc1)NC1CCN(c2ccnc3cc(Cl)ccc23)CC1` belongs 3.1%; to `COC(=O)c1cccc(CNCc2ccc(-c3ccc(-c4nc5cc(C(F)(F)F)ccc5[nH]4)cc3)cc2)c1`, 1.94%.
In the case of `CCCn1c(Sc2ccc(C#N)c([N+](=O)[O-])c2)nnc1-c1ccc(OC)cc1`, the inhibition was determined as 0.24%.
Still for that read-out and setting: in the case of `CCCCCCN1CCC(CNCc2cccc(Cl)c2)CC1` it was 2.08%; in that of `Cn1cncc1CCN(Cc1ccc(-c2ccc(C(F)(F)F)cc2)cc1)C(=O)Cn1c(SCc2cccc(F)c2F)cc(=O)c2ccccc21`, 1.65%; in that of `CC(C)C[C@H](NC(=O)c1cc(-c2ccc(C(C)(C)C)cc2)no1)C(=O)O.CC(C)C[C@H](NC(=O)c1conc1-c1ccc(C(C)(C)C)cc1)C(=O)O`, 0.89%.
Regarding `COc1ccccc1N1CCN(CCCCNC(=O)c2ccc(NC(=O)c3ccc(OC(F)(F)F)cc3)cc2)CC1`, the inhibition is -0.16%.
Still for that read-out and setting: to `O=S(=O)(Nc1cccc(CCN2CCC(N3CCCCC3)CC2)c1)c1ccc(-c2ccccc2)cc1` belongs 5.01%; to `CCc1cn2c3c(cc(C(=O)N[C@@H](Cc4cccc(Cl)c4)[C@H](O)CNC4CC4)cc13)N(C)S(=O)(=O)CC2`, -1.46%; to `O=C(NC(CCCN1CCC2(CC1)OCc1ccccc12)c1ccc(Cl)c(Cl)c1)c1cc(C(F)(F)F)cc(C(F)(F)F)c1` (stereo not given), 0.26%.
Still for that read-out and setting: in the case of `CCC[C@@H]([C@@H](CC(C)C)C(=O)N[C@@H](CCC/N=C(/N)NS(C)(=O)=O)C(=O)Nc1nccs1)N(O)C=O` it was 9.74%.
On to `COc1cc2nc(NCCc3ccccc3)nc(NCc3ccc(C#N)cc3)c2cc1OC`, for which the inhibition amounted to 6.39%.
Turning to `Fc1ccc2c(NN=Cc3ccc(Cl)cc3)ccnc2c1`, the inhibition came to 10.9%.
Same read-out and setting: in the case of `CCOc1c(OC)ccc2c1CCN(CCN1CCC(NC(=O)c3ccc(-c4cccc(C(F)(F)F)c4C(F)(F)F)cc3)CC1)C2` it was 1.96%; in that of `COc1ccc2nc(C)cc(NCc3ccc4ccccc4c3)c2c1`, 9.9%.
The same measure, in the same setting: in the case of `Cc1cc(C)n(Cc2ccc(C(=O)NCC3CCCCC3)cc2)n1` it was 2.07%; in that of `CCCNCc1ccc(-c2ccc(CN(CCOC)C(=O)CCc3ccc(OC)cc3)cc2)nc1`, -1.02%.
Regarding `C=C[C@]1(C)C[C@@H](OC(=O)c2n[nH]c3ccccc3c2=O)[C@]2(C)[C@H](C)CC[C@]3(CCC(=O)[C@H]32)[C@@H](C)[C@@H]1O`, the inhibition was determined as 0.28%.
In the case of `CCCCCN1CCC(NS(=O)(=O)c2cccc(C(=O)Nc3ccc(C(F)(F)F)cc3)c2)C1` (stereo not given), the inhibition was 1.94%.
For the compound `Oc1cc(NCCCNC2CCc3c(Cl)cc(Cl)cc32)nc2ccccc12` (stereo not given), the inhibition is 0.11%.
Still for that read-out and setting: in the case of `Nc1ncc(-c2ccc(F)c(Cl)c2)c(N)n1` it was 4.76%.
Same read-out and setting: in the case of `CC1CN(CCCn2c3ccccc3c3ccc(C(=O)CCCN(C)C)cc32)CC(C)N1` (stereo not given) it was 1.4%.
On the same count and under the same terms, in the case of `CC(=O)Nc1ccc(C2NC(=O)NC(c3ccccc3)=C2c2nc3ccccc3s2)cc1` (stereo not given) it was 0.83%.
With `O=C(Nc1ccc(Cl)cc1)c1cc(Cl)cc2nc(C(F)(F)F)[nH]c12`, the inhibition was 15%.
Consider `N#Cc1ccc(CNCCCCCCCNCc2ccc(-c3ccccc3)cc2)cc1`, for which the inhibition was determined as 5.01%.
Same read-out and setting: in the case of `Cn1nc(-c2ccc(CN[C@@H]3CCc4ccc(O)cc43)cc2)c2cnc(NCCCN3CCCC3)nc21` it was 0.42%; in that of `OC(CNc1ccnc(Nc2cccc(CCN3CCOCC3)c2)n1)c1ccccc1` (stereo not given), 3.46%; in that of `Cc1c[nH]c2cc(/C=C/C(=O)NC3CCC(CCN4CCc5ccc(C#N)cc5CC4)CC3)ccc12` (stereo not given), 1.75%.
`Fc1ccc2[nH]c3c(NCCN4CCCCC4)ncnc3c2c1`: the inhibition was -0.73%.
On the same count and under the same terms, to `CCN(CC)CCN(Cc1ccc(-c2ccc(C(F)(F)F)cc2)cc1)C(=O)Cn1c(SCc2ccc(F)cc2)nc(=O)c2ccccc21` belongs 1.11%; to `O=C(Nc1cccc(-c2cccc(-c3nc4cc(C(F)(F)F)ccc4[nH]3)c2)c1)Nc1ccc(F)c(F)c1F`, -0.91%; to `COc1ccc(-n2ccnc2SCC(=O)Nc2cccc(C(F)(F)F)c2)c(OC)c1`, 0.74%.
Same read-out and setting: to `CCc1cn2c3c(cc(C(=O)N[C@@H](Cc4ccccc4)[C@H](O)CNC4CCOCC4)cc13)N(C(C)C)S(=O)(=O)CC2` belongs 3.8%; to `Cc1nc(N)nc(N)c1OCCCOc1cccc(Cl)c1Cl`, 65.8%; to `CN(CCCN(C)c1cc(NC(=O)c2ccc(F)cc2)ccn1)Cc1cccc(O)c1`, -0.11%.

For the origin of these results see ChEMBL document CHEMBL3433997, “St. Jude Leishmania screening dataset” (2016).
